Inconclusive results are not listed. Activity calls are given as the source filed them. Calls come from the whole dose curve; as a rule, active = well fitted inhibition curve with a large enough effect; inconclusive = small, poorly fitted or top-dose-only effect; inactive = flat fitted curve, though single readings scatter.
How the values were obtained:
Assay in all cases: qHTS profiling for inhibitors of Plasmodium falciparum proliferation (AID 504749); note: nearly all actives have a fitted effect of over 60% in size
Conditions in all cases: P. falciparum in erythrocytes, SYBR Green DNA, 72 h; series mostly up to 28.7 µM
CP185 = test system: CP185
Summary of the method: (§1)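 Three-day growth assay of blood-stage parasites in erythrocytes (0.3% parasitemia, 2.5% hematocrit) at 37 C, 5% CO2, quantified by SYBR Green DNA staining after overnight detergent lysis.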

CP191 = test system: CP191
Summary of the method: as §1

CP192 = test system: CP192
Summary of the method: as §1

CP194 = test system: CP194
Summary of the method: as §1

CP201 = test system: CP201
Summary of the method: as §1

CP203 = test system: CP203
Summary of the method: as §1

CP211 = test system: CP211
Summary of the method: as §1

CP215 = test system: CP215
Summary of the method: as §1

CP217 = test system: CP217
Summary of the method: as §1

CP237 = test system: CP237
Summary of the method: as §1

CP238 = test system: CP238
Summary of the method: as §1

CP247 = test system: CP247
Summary of the method: as §1

CP250 = test system: CP250
Summary of the method: as §1

CP252 = test system: CP252
Summary of the method: as §1

CP256 = test system: CP256
Summary of the method: as §1

CP260 = test system: CP260
Summary of the method: as §1

CP262 = test system: CP262
Summary of the method: as §1

CP265 = test system: CP265
Summary of the method: as §1

CP268 = test system: CP268
Summary of the method: as §1

CP266 = test system: CP266
Summary of the method: as §1

Measured: Potency
Potency is the fitted concentration of half-maximal effect.

CC(C)NC[C@H](O)COc1ccc(CC(N)=O)cc1
inactive: CP185 | CP191 | CP192 | CP194 | CP201 | CP203 | CP211 | CP215 | CP217 | CP237 | CP238 | CP247 | CP250 | CP252 | CP256 | CP260 | CP262 | CP265 | CP268

CC(O)C(O)[C@H]1CNc2nc(N)[nH]c(=O)c2N1 (stereo partly specified)
inactive: CP185 | CP191 | CP192 | CP194 | CP201 | CP203 | CP211 | CP215 | CP217 | CP237 | CP238 | CP247 | CP250 | CP252 | CP256 | CP260 | CP262 | CP265 | CP266 | CP268

CCCCCCCCCCCCCCCCCCOC[C@H](COP(=O)([O-])OCC[N+](C)(C)C)OC
inactive: CP185 | CP191 | CP192 | CP194 | CP201 | CP203 | CP211 | CP215 | CP217 | CP237 | CP238 | CP247 | CP250 | CP252 | CP256 | CP262 | CP265 | CP266 | CP268

c1ccc(C2CN3CCSC3=N2)cc1 (stereo unspecified)
active: CP191 7.94 µM | CP192 19 µM | CP203 16.9 µM | CP237 3.98 µM | CP260 10 µM | CP265 4.47 µM
inactive: CP201 | CP262

CN1C2CCC1CC(OC(c1ccccc1)c1ccccc1)C2 (stereo unspecified)
inactive: CP192 | CP203 | CP211 | CP238 | CP265

CCCCCCCCCCCCCCC[C@H](O)[C@H](N)CO
inactive: CP185 | CP191 | CP192 | CP194 | CP201 | CP203 | CP211 | CP215 | CP217 | CP237 | CP238 | CP247 | CP250 | CP252 | CP256 | CP260 | CP262 | CP265 | CP266 | CP268
